Screening data from PubChem BioAssay.
GLP-1R agonist: activates the human GLP-1 receptor; P43220; HEK293 GLP-1R CRE-luciferase, luminescence, 4-6 h; cells express a hypersensitive GLP-1R form; Potency, µM (series often up to 45.6 µM), actives largely listed as activators; 380,000 tested, 0.007% active
KCNH2 3.1 block: KCNH2 3.1 (human) potassium channel inhibition; U2OS KCNH2 3.1, thallium flux FluxOr; active compounds read low; activity change, % (tested at about 1.8 µM); 340,000 tested, 0.95% active; AID 720553;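 active means maximum activity change below -70%; inconclusive means maximum activity change from -70% to -50%; inactive means maximum activity change above -50%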;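 further: thallium influx rate constant from kinetic fluorescence after stimulation buffer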
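Thallium flux read-out: FluxOr dye with Red40 quencher in HBSS/HEPES, 45 min at RT. Rate constants from kinetic reads were normalized to positive and negative DMSO controls. Cells: U2OS virally expressing the 3.1 isoform.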
GLS inhibitor: inhibitors of human glutaminase (GLS) | O94925 | GLS enzymatic activity, qHTS titration | Potency, µM (series often up to 45.5 µM), actives largely listed as inhibitors | 410,000 tested, 0.21% active | AID 624170
Target sequence (O94925 whole entry, looked up): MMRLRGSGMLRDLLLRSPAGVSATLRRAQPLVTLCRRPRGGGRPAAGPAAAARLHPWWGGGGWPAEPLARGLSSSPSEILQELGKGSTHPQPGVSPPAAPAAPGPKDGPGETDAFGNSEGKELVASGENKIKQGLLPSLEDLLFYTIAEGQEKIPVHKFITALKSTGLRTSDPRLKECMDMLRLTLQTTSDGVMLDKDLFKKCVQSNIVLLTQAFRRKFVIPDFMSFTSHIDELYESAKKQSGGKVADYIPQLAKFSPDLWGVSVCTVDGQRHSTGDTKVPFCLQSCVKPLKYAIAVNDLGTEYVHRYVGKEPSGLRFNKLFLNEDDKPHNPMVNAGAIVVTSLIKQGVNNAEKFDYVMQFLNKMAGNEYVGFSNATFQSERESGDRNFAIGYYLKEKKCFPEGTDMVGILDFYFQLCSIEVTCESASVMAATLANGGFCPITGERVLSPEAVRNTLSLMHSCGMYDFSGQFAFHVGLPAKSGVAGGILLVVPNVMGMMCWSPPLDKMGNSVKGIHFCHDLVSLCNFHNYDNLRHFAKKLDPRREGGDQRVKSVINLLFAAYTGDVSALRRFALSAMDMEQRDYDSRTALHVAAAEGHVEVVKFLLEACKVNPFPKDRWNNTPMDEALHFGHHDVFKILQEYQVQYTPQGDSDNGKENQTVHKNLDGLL
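Compounds were pin-transferred onto hKGA, after which L-glutamine (1 mM solution) and a detection mix of glutamate oxidase, HRP and Amplex Red were added. Initial and 30 min RT fluorescence reads were collected.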
GLP1R inv ag: GLP-1 receptor (human) inverse agonism. Potency, µM (titrated, usually from 38.3 µM), most hits filed as inhibitors. AID 624417. HEK293 GLP-1R CRE-luciferase, luminescence, 24 h; GLP-1R form is constitutively active. 410,000 tested, 1.6% active; further: nearly all actives have a fitted effect of over 55% in size
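Seeding at 200 cells/uL, 12 h culture, 24 hr compound treatment, then luciferase reagent and a luminescence read; cells are HEK293 stably expressing a constitutively active GLP-1R plus cAMP-responsive luciferase.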
hERG WT inh: blocks the wildtype human KCNH2 potassium channel; U2OS, BacMam KCNH2, thallium flux FluxOr; active compounds read low; activity change, % at 1.84 µM; 340,000 tested, 0.37% active; AID 720551;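 active means maximum activity change below -70%; inconclusive means maximum activity change between -70% and -50%; inactive means maximum activity change above -50%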
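U2OS cells transduced with wild-type KCNH2 virus are loaded with FluxOr dye for 45 min, and thallium flux is measured in kinetic reads before and after stimulation buffer. Rate constants are normalized to DMSO controls.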
GLP1R cytotox: cytotoxicity in counter-screen for GLP-1R inverse agonists; HEK293 cAMP-luciferase reporter cells, luminescence, 24 h; Potency, µM (top dose mostly 38.3 µM), hits mostly inhibitors; 410,000 tested, 0.13% active; AID 624418;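 further: loss of luciferase light is scored as toxicity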
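1536-well qHTS counterscreen of the MLSMR; 200 cells/uL, 12 h pre-incubation, 23 nL cpd, 24 h at 37 deg C 5% CO2, luciferase detection reagent, 12 min RT, luminescence. Inhibition = undesired.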
Large screens that a line does not name were inactive. In the library only some 2.8% were active in any assay of this set; here they are far more common. Unless noted, the call rests on the fitted dose curve; in most records, active means well fitted curve in the direction sought with a large enough effect; inconclusive means small, poorly fitted or top-dose-only effect, or another doubt; inactive means no such curve, though single readings can be large; an effect the other way counts as inactive or inconclusive.

COc1cc(C=c2c3ccccc3n3c2cc(-c2ccccc2)[n+]3C)cc(OC)c1OC	GLP1R inv ag inconclusive
Fc1ccc(-[n+]2nc(Nc3ccccc3)sc2-c2c3ccccc3cc3ccccc23)cc1	GLP1R inv ag 11µM, GLP1R cytotox inconclusive
COc1ccc(-c2cc(C(F)(F)F)nc(NCCc3ccccc3)n2)cc1OC	none (no result: KCNH2 3.1 block, hERG WT inh)
Cc1ccc(OCCCNCCO)c(Br)c1	GLP1R inv ag 3.98µM, GLP1R cytotox inconclusive
COc1ccc(CCNC(=O)C(=O)NCC(c2ccco2)S(=O)(=O)c2ccc(F)cc2)cc1 (configuration not stated)	none (no result: GLP-1R agonist, KCNH2 3.1 block, hERG WT inh)
CC(Oc1ccccc1)C(=O)N1CCN=C1SCc1cccc(F)c1 (configuration not stated)	GLP1R inv ag inconclusive
Cc1ccc(NC(=O)Cc2coc3c(C)c(C)ccc23)c(C)c1	none (no result: GLP-1R agonist, KCNH2 3.1 block, hERG WT inh)
CCCn1c(=O)c2ccccc2n2c(=S)[nH]nc12	none
COc1cc(CNCCc2ccc(S(N)(=O)=O)cc2)ccc1OCc1ccc(Cl)cc1	KCNH2 3.1 block -109, GLP1R inv ag inconclusive, GLP1R cytotox inconclusive
Cc1cc2nc3c(=O)[nH]c(=O)nc-3n(CC(O)C(O)C(O)COP(=O)(O)O)c2cc1C (configuration not stated)	none (no result: KCNH2 3.1 block, GLP1R inv ag, hERG WT inh, GLP1R cytotox)
CC1CCCC(C)N1C(=O)CSc1nnnn1-c1cccc2c1CCCC2 (configuration not stated)	GLP1R inv ag 7.94µM
CCC(C)N(CCNC(=O)c1ccc2c(c1)NC(=O)c1ccccc1S2)C1CCCCC1 (configuration not stated)	GLP1R inv ag 3.5µM, GLP1R cytotox inconclusive
O=[N+]([O-])c1ccccc1N/N=C/c1ccc2c(c1)OCO2	none
CCc1cccc(NC2c3ccccc3C(=O)N2c2ccc(C)cn2)c1 (configuration not stated)	GLP1R inv ag 13µM
CCSc1nc2ccccc2c(=O)n1C1CCOC(C)(C)C1 (configuration not stated)	KCNH2 3.1 block -90.8, GLP1R inv ag inconclusive
CC1CC(C)CN(c2ccc(C(=O)NCc3ccc4c(c3)OCO4)cc2[N+](=O)[O-])C1 (configuration not stated)	GLP1R inv ag 11µM
O=[N+]([O-])c1ccccc1N/N=C/c1ccccc1	KCNH2 3.1 block -83
O=C(NNC(=O)c1ccc(Cl)cc1Cl)Nc1ccccc1	none
COc1ccc(NC(=O)CSC2=Nc3ccccc3C3=NC(CCC(=O)NCc4ccco4)C(=O)N23)cc1 (configuration not stated)	none (no result: GLP-1R agonist, KCNH2 3.1 block, hERG WT inh)
COc1cc(C2CC(=O)N(c3ccc(C)c(Cl)c3)C3=C2C(=O)OC3)cc(OC)c1OC (configuration not stated)	none (no result: GLP-1R agonist, KCNH2 3.1 block, hERG WT inh)
COc1ccc(C(O)(c2ccccc2OC)C(CN2CCOCC2)c2ccccc2)cc1 (configuration not stated)	GLP1R inv ag 10µM
CCCC(C(=O)NC(C)(C)CC)N(Cc1ccco1)C(=O)CNS(=O)(=O)c1ccccc1 (configuration not stated)	none
COc1ccc(Nc2nc(N3CCCCC3)c3ccccc3n2)cc1	GLP1R inv ag 5.6µM, GLP1R cytotox inconclusive
COc1ccc(CC2S/C(=N/N=C/c3ccccc3O)NC2=O)cc1 (configuration not stated)	GLP1R inv ag 2.5µM, GLP1R cytotox inconclusive
CCn1cc(C2=NC(c3ccccc3)CO2)c2ccccc21 (configuration not stated)	GLP1R inv ag inconclusive
COc1ccc(OCC(O)CNCCOc2ccccc2OC)c(C(C)(C)C)c1 (configuration not stated)	GLP1R inv ag 13µM
CC(C)C[C@H]1CN=C(N(C)C)N1CCc1cccc(F)c1	KCNH2 3.1 block -107, GLP1R cytotox inconclusive
COc1ccc(Cl)cc1C(=O)Nc1ccc2oc(-c3ccc(C(C)(C)C)cc3)nc2c1	none (no result: GLP-1R agonist, KCNH2 3.1 block, hERG WT inh)
O=C(CCCn1c(=O)[nH]c2ccccc2c1=O)N1CCN(c2ccccc2)CC1	none (no result: GLP-1R agonist, KCNH2 3.1 block, hERG WT inh)
